# For some of these results: Measured potencies and affinities stand elsewhere. Active and inactive are the calls of the source.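 The calls were made as follows, unless noted: active = fluorescence ratio normalized to control raised more than 50% in primary screen plus both repeat runs; inactive = the rest.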
# Assays:
# [1] = system: TRPC4 beta (transient receptor potential cation channel C4), mouse; test: TRPC4 cation channel opening, retest – cell-based, Fluo4 calcium, HEK293 TRPC4beta/mu-opioid, duplicates, 10 µM, confirmation (AID 2426); conditions: Fluo4 calcium fluorescence, at 10 µM; active compounds read high;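 as to activation: percent rise of integrated ratio over buffer wells lacking compound which define 0%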
# [2] = system: transient receptor potential cation channel C4 beta (TRPC4), mouse; test: TRPC4 cation channel opening, second retest – cell-based, second round, Fluo4, HEK293 TRPC4beta/mu-opioid, 1 µM, confirmation (AID 2461;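 active = primary screen active and over 50% activation in each of two duplicate runs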); conditions: Fluo4 calcium fluorescence, at 1 µM; active compounds read high
# [3] = system: TRPC4 (transient receptor potential cation channel C4 beta), mouse; test: potentiation of DAMGO EC20 TRPC4 response – cell-based, second round, Fluo-4, HEK293 TRPC4beta/mu-opioid, 1 µM, confirmation (AID 2554;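 active = primary screen hit whose fluorescence ratio, in both repeats, exceeds the weak agonist control mean by 3 SD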); conditions: DAMGO EC20, Fluo-4 calcium flux, at 1 µM; active compounds read high
# [4] = system: TRPC4 beta (transient receptor potential cation channel C4), mouse; test: potentiation of DAMGO EC20 TRPC4 response – cell-based, Fluo-4, HEK293 TRPC4beta/mu-opioid, confirmation (AID 2555;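 active = primary screen hit whose calcium fluorescence ratio, in both repeats, exceeds the weak agonist control mean by 3 SD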); conditions: DAMGO EC20, Fluo-4 calcium flux, at 10 µM; active compounds read high
# [5] = molecular target: Short transient receptor potential channel 4 (Mus musculus) (UniProt Q9QUQ5); test: blockers of DAMGO-evoked TRPC4 calcium flux – cell-based, Fluo4, HEK293 TRPC4beta/mu-opioid, confirmation (AID 2636;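 active = calcium signal cut by more than 3 SD below the full-agonist control yet still positive, in both repeats and the earlier primary screen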); conditions: at 10 µM; active compounds read high
# Short transient receptor potential channel 4 (Mus musculus), sequence (Q9QUQ5 whole entry, looked up): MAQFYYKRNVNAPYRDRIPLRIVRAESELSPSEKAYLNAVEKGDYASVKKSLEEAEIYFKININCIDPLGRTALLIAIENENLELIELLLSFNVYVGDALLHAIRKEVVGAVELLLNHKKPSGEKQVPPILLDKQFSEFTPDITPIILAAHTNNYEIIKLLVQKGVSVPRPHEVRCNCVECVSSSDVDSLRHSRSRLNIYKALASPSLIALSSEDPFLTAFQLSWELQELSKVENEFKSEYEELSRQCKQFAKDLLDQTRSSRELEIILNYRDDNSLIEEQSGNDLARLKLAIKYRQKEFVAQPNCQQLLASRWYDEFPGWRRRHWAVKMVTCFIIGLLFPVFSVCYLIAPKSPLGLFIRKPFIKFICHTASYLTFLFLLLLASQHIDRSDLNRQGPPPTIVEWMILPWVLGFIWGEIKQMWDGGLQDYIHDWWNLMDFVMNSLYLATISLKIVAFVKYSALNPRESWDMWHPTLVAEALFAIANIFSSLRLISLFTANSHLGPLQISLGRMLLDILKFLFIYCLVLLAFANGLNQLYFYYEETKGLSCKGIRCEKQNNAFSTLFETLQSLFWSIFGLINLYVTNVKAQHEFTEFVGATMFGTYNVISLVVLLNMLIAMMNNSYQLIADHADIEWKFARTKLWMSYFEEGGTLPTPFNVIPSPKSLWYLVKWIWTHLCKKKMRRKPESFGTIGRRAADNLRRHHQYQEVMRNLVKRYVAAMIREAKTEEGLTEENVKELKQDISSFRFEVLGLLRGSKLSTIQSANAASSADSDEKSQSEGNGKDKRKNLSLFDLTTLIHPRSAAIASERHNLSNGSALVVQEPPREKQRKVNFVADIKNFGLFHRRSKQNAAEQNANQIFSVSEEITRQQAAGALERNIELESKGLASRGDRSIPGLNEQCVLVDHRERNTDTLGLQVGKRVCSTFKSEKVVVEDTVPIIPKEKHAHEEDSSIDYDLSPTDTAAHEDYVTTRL
# [6] = molecular target: Short transient receptor potential channel 4 (Mus musculus) (UniProt Q9QUQ5); test: blockers of DAMGO-evoked TRPC4 calcium flux – cell-based, second round, Fluo4, HEK293 TRPC4beta/mu-opioid, 1 µM, confirmation (AID 2637;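 active = calcium signal ratio cut to more than 3 SD under the fully stimulated control mean yet still positive, in both repeats and the primary screen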;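 as to inhibition: percent of integrated ratio relative to wells lacking test compound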); conditions: at 1 µM; active compounds read high
# [7] = molecular target: Short transient receptor potential channel 4 (Mus musculus) (UniProt Q9QUQ5); test: calcium entry via TRPC4 opening agents – cell-based, HEK293 TRPC4/mu-opioid, Fluo-4 calcium, dose response (AID 434937;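 active = primary screen activator hit with a dose response curve and TRPC4 channel activation at any tested dose; inactive = no activation, no dose response, or not a primary hit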)
# [8] = molecular target: Short transient receptor potential channel 4 (Mus musculus) (UniProt Q9QUQ5); test: potentiation of DAMGO-evoked TRPC4 calcium signal – cell-based, HEK293 TRPC4/mu-opioid, Fluo-4 calcium, EC20 DAMGO, dose response (AID 434941;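 active = earlier screen potentiator hit that boosts the TRPC4 ion channel at some dose, with a dose response; inactive = no potentiation, no dose response, or not a prior hit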;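 also: calcium entry triggered by an EC20 dose of DAMGO at the co-expressed mu-opioid receptor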)
# [9] = molecular target: Short transient receptor potential channel 6 (Mus musculus) (UniProt Q61143); test: TRPC6 blockade by TRPC4 inhibitor hits – cell-based, HEK293, membrane potential dye, duplicate, selectivity assay for TRPC4 inhibitor project, confirmation (AID 434948;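 active = active in primary screen and both duplicates, each dropping signal beyond three positive-control SD with fluorescence still positive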); conditions: HEK293 TRPC6, membrane potential dye fluorescence, at 10 µM, stimulated with maximal-effect acetylcholine; active compounds read high
# Short transient receptor potential channel 6 (Mus musculus), sequence (Q61143 whole entry, looked up): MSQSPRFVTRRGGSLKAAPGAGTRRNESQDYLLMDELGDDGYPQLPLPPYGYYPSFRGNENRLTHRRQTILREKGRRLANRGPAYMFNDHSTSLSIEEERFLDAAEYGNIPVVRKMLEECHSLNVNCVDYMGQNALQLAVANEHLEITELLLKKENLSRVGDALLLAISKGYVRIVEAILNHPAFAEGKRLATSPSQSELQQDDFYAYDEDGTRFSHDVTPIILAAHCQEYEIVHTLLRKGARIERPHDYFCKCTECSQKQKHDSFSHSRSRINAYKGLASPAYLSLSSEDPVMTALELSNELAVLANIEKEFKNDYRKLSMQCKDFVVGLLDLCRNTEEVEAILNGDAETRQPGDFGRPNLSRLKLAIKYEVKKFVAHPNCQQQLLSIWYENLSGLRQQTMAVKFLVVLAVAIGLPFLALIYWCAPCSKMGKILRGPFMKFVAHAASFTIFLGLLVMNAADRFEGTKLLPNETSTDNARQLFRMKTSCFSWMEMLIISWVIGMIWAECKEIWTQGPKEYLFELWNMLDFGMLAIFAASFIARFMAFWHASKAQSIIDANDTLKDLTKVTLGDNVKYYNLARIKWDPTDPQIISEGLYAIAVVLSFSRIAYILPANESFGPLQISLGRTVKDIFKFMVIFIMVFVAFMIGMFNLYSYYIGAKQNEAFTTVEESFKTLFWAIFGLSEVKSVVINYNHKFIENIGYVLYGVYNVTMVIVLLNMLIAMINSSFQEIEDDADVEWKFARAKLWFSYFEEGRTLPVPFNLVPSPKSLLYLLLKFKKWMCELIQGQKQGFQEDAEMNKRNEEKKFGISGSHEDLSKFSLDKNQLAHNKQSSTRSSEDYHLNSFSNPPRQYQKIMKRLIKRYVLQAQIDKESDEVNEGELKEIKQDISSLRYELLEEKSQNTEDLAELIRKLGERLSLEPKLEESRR
# [10] = molecular target: Short transient receptor potential channel 6 (Mus musculus) (UniProt Q61143); test: TRPC6 opening by TRPC4 activator hits – cell-based, HEK293, membrane potential dye, duplicate, selectivity assay for TRPC4 activator project, confirmation (AID 434950;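 active = membrane potential signal rise above negative control mean plus 3 SD in both duplicates, also active in the earlier TRPC4 screen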); conditions: HEK293 TRPC6, membrane potential fluorescence, at 10 µM; activation: active compounds read high; outcome: activation
# [11] = molecular target: Short transient receptor potential channel 6 (Mus musculus) (UniProt Q61143); test: positive modulators of mouse TRPC6 channel – HEK293 cells, membrane potential dye, duplicate, selectivity assay for TRPC4 potentiator project, confirmation (AID 434952;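 active = compound raising the membrane signal above positive-control mean plus 3 SD in both repeats, and a primary screen hit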); conditions: HEK293 TRPC6, membrane potential dye fluorescence, at 10 µM, maximal acetylcholine added after compound; active compounds read high
# [12] = molecular target: Short transient receptor potential channel 4 (Mus musculus) (UniProt Q9QUQ5); test: calcium flux activators in TRPC4/5HT1a cells, counter-screen for TRPC4 activator project, cell-based, second counter screen, HEK293 TRPC4/5HT1a, Fluo-4 (AID 434977;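 active = calcium signal rise above buffer-control mean plus 5 SD in both duplicates, and also a hit in the primary screen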); conditions: Fluo-4 calcium flux, at 10 µM; active compounds read high
# [13] = serotonin-gated TRPC4 signal block – cell-based, second counter screen, HEK293 TRPC4/5HT1a, Fluo-4, counter-screen for TRPC4 inhibitor project, confirmation (AID 434978;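 active = primary screen active whose calcium signal fell more than 3 SD beyond the full-serotonin control mean in both duplicate plates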;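 as to outcome: serotonin given first at submaximal then at maximal dose after compound preincubation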); conditions: Fluo-4 calcium flux, at 10 µM, serotonin added to trigger calcium flux; active compounds read high
# [14] = system: TRPC4 (mouse), co-expressed with 5HT1a in HEK293; test: enhancement of serotonin-evoked TRPC4 response – cell-based, second counter screen, HEK293 TRPC4/5HT1a, Fluo-4, counter-screen for TRPC4 potentiator project, confirmation (AID 434979;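 active = signal rise over 3 SD above mean of control wells given weak agonist, in both repeats and first screen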); conditions: Fluo-4 calcium flux, at 10 µM, serotonin added at its EC20 dose; active compounds read high
# [15] = nonspecific calcium rise without TRPC4 – cell-based, HEK293 mu-opioid receptor line, counter-screen for TRPC4 activator project, confirmation (AID 449723;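 active = hit in primary screen, with calcium signal over 5 SD above buffer well mean in both duplicates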;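 also: counter screen cells carry the mu-opioid receptor alone and lack TRPC4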); conditions: HEK293 mu-opioid cells, Fluo-4 calcium fluorescence, at 10 µM; active compounds read high
# [16] = nonspecific potentiation of DAMGO calcium response – cell-based, HEK293 mu-opioid receptor line, counter-screen for TRPC4 allosteric potentiator project, confirmation (AID 449724;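 active = calcium signal rise more than 3 SD above the low-dose agonist control mean, in both duplicate plates and the primary screen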); conditions: HEK293 mu-opioid receptor cells, Fluo-4 calcium flux, at 10 µM, compound added before EC20 DAMGO stimulus; active compounds read high
structure (smiles),measurement,setting,value
CCOc1ccccc1N(C(=O)c1snc(C(N)=O)c1N)C(C(=O)NCc1ccccc1)c1ccc(O)cc1 (stereo unspecified),outcome,[1],inactive
same,outcome,[2],inactive
same,outcome,[3],inactive
same,outcome,[4],inactive
same,inhibition,[5],79% (active)
same,outcome,[6],inactive
same,outcome,[7],inactive
same,outcome,[8],inactive
same,outcome,[9],inactive
same,outcome,[10],inactive
same,outcome,[11],inactive
same,outcome,[12],inactive
same,inhibition,[13],41.9% (active)
same,outcome,[14],inactive
same,outcome,[15],inactive
same,outcome,[16],inactive
Cc1cc(-c2sccc2C)nc(-n2cccc2)n1,outcome,[1],inactive
same,outcome,[2],inactive
same,outcome,[3],inactive
same,outcome,[4],inactive
same,inhibition,[5],91% (active)
same,outcome,[6],inactive
same,outcome,[7],inactive
same,outcome,[8],inactive
same,outcome,[9],inactive
same,outcome,[10],inactive
same,outcome,[11],inactive
same,outcome,[12],inactive
same,outcome,[13],inactive
same,outcome,[14],inactive
same,outcome,[15],inactive
same,outcome,[16],inactive
CC12CN3CC(C)(CN(C1)C3c1ccc(Cl)cc1Cl)C2O (stereo unspecified),activation,[1],66% (active)
same,outcome,[2],inactive
same,outcome,[3],inactive
same,outcome,[4],inactive
same,outcome,[5],inactive
same,inhibition,[6],64% (active)
same,outcome,[7],inactive
same,outcome,[8],inactive
same,outcome,[9],inactive
same,outcome,[10],inactive
same,outcome,[11],inactive
same,outcome,[12],inactive
same,outcome,[13],inactive
same,outcome,[14],inactive
same,outcome,[15],inactive
same,outcome,[16],inactive
CC[n+]1c(/C=C/Nc2ccccc2)oc2ccc(OC)cc21,outcome,[1],inactive
same,outcome,[2],inactive
same,outcome,[3],inactive
same,outcome,[4],inactive
same,inhibition,[5],92% (active)
same,outcome,[6],inactive
same,outcome,[7],inactive
same,outcome,[8],inactive
same,inhibition,[9],46.5% (active)
same,outcome,[10],inactive
same,outcome,[11],inactive
same,outcome,[12],inactive
same,inhibition,[13],34% (active)
same,outcome,[14],inactive
same,outcome,[15],inactive
same,outcome,[16],inactive
COCCn1c(SCc2ccccc2F)nc2ccccc2c1=O,outcome,[1],inactive
same,outcome,[2],inactive
same,outcome,[3],inactive
same,outcome,[4],inactive
same,inhibition,[5],88% (active)
same,outcome,[6],inactive
same,outcome,[7],inactive
same,outcome,[8],inactive
same,outcome,[9],inactive
same,outcome,[10],inactive
same,outcome,[11],inactive
same,outcome,[12],inactive
same,inhibition,[13],20.8% (active)
same,outcome,[14],inactive
same,outcome,[15],inactive
same,outcome,[16],inactive
CCn1c(NCc2c[nH]c3ccccc23)nc2ccccc21,outcome,[1],inactive
same,outcome,[2],inactive
same,outcome,[3],inactive
same,outcome,[4],inactive
same,inhibition,[5],89% (active)
same,outcome,[6],inactive
same,outcome,[7],inactive
same,outcome,[8],inactive
same,outcome,[9],inactive
same,outcome,[10],inactive
same,outcome,[11],inactive
same,outcome,[12],inactive
same,inhibition,[13],32.7% (active)
same,outcome,[14],inactive
same,outcome,[15],inactive
same,outcome,[16],inactive
CC(=O)N(c1ccc(Cl)cc1)c1c[nH]c2ccccc12,outcome,[1],inactive
same,outcome,[2],inactive
same,outcome,[3],inactive
same,outcome,[4],inactive
same,inhibition,[5],94% (active)
same,outcome,[6],inactive
same,outcome,[7],inactive
same,outcome,[8],inactive
same,outcome,[9],inactive
same,outcome,[10],inactive
same,outcome,[11],inactive
same,outcome,[12],inactive
same,inhibition,[13],22.3% (active)
same,outcome,[14],inactive
same,outcome,[15],inactive
same,outcome,[16],inactive
CC(COc1ccccc1)N1CCC(CO)(Cc2ccccc2)CC1 (stereo unspecified),outcome,[1],inactive
same,outcome,[2],inactive
same,outcome,[3],inactive
same,outcome,[4],inactive
same,inhibition,[5],96% (active)
same,outcome,[6],inactive
same,outcome,[7],inactive
same,outcome,[8],inactive
same,outcome,[9],inactive
same,outcome,[10],inactive
same,outcome,[11],inactive
same,outcome,[12],inactive
same,inhibition,[13],22.9% (active)
same,outcome,[14],inactive
same,outcome,[15],inactive
same,outcome,[16],inactive
CC1CCCCN1CCCNC(=O)c1nn(C)c2c1CSc1ccccc1-2 (stereo unspecified),outcome,[1],inactive
same,outcome,[2],inactive
same,outcome,[3],inactive
same,outcome,[4],inactive
same,inhibition,[5],94% (active)
same,outcome,[6],inactive
same,outcome,[7],inactive
same,outcome,[8],inactive
same,outcome,[9],inactive
same,outcome,[10],inactive
same,outcome,[11],inactive
same,outcome,[12],inactive
same,outcome,[13],inactive
same,outcome,[14],inactive
same,outcome,[15],inactive
same,outcome,[16],inactive
CCOC(=O)C1(Cc2ccccc2C)CCCN(Cc2ccc(NC(C)=O)cc2)C1 (stereo unspecified),outcome,[1],inactive
same,outcome,[2],inactive
same,outcome,[3],inactive
same,outcome,[4],inactive
same,inhibition,[5],83% (active)
same,outcome,[6],inactive
same,outcome,[7],inactive
same,outcome,[8],inactive
same,outcome,[9],inactive
same,outcome,[10],inactive
same,outcome,[11],inactive
same,outcome,[12],inactive
same,outcome,[13],inactive
same,outcome,[14],inactive
same,outcome,[15],inactive
same,outcome,[16],inactive
CCCCC(=O)N(c1ccc(C(=O)O)cc1)c1nc(-c2ccc(Cl)cc2)c(CC)s1,outcome,[1],inactive
same,outcome,[2],inactive
same,outcome,[3],inactive
same,outcome,[4],inactive
same,inhibition,[5],52% (active)
same,outcome,[6],inactive
same,outcome,[7],inactive
same,outcome,[8],inactive
same,outcome,[9],inactive
same,outcome,[10],inactive
same,outcome,[11],inactive
same,outcome,[12],inactive
same,inhibition,[13],17.1% (active)
same,outcome,[14],inactive
same,outcome,[15],inactive
same,outcome,[16],inactive
CCCCC(CC)C(=O)Nc1ncc([N+](=O)[O-])s1 (stereo unspecified),outcome,[1],inactive
same,outcome,[2],inactive
same,outcome,[3],inactive
same,outcome,[4],inactive
same,inhibition,[5],81% (active)
same,outcome,[6],inactive
same,outcome,[7],inactive
same,outcome,[8],inactive
same,inhibition,[9],33.5% (active)
same,outcome,[10],inactive
same,outcome,[11],inactive
same,outcome,[12],inactive
same,inhibition,[13],27.7% (active)
same,outcome,[14],inactive
same,outcome,[15],inactive
same,outcome,[16],inactive
Cc1ccc(-c2csc(NC(=O)C3CC=CCC3C(=O)O)c2C(=O)OC(C)C)cc1 (stereo unspecified),outcome,[1],inactive
same,outcome,[2],inactive
same,outcome,[3],inactive
same,outcome,[4],inactive
same,outcome,[5],inactive
same,outcome,[6],inactive
same,outcome,[7],inactive
same,outcome,[8],inactive
same,outcome,[9],inactive
same,outcome,[10],inactive
same,outcome,[11],inactive
same,outcome,[12],inactive
same,inhibition,[13],20.1% (active)
same,outcome,[14],inactive
same,outcome,[15],inactive
same,outcome,[16],inactive
CN1CCN(c2ccc(NC(=O)c3ccc(Br)o3)cc2)CC1,outcome,[1],inactive
same,outcome,[2],inactive
same,outcome,[3],inactive
same,outcome,[4],inactive
same,inhibition,[5],91% (active)
same,inhibition,[6],46% (active)
same,outcome,[7],inactive
same,outcome,[8],inactive
same,outcome,[9],inactive
same,outcome,[10],inactive
same,outcome,[11],inactive
same,outcome,[12],inactive
same,outcome,[13],inactive
same,outcome,[14],inactive
same,outcome,[15],inactive
same,outcome,[16],inactive
Cc1ccc(O)c(CNc2nc3ccccc3[nH]2)c1,outcome,[1],inactive
same,outcome,[2],inactive
same,outcome,[3],inactive
same,outcome,[4],inactive
same,inhibition,[5],96% (active)
same,inhibition,[6],76% (active)
same,outcome,[7],inactive
same,outcome,[8],inactive
same,outcome,[9],inactive
same,outcome,[10],inactive
same,outcome,[11],inactive
same,outcome,[12],inactive
same,inhibition,[13],24.5% (active)
same,outcome,[14],inactive
same,outcome,[15],inactive
same,outcome,[16],inactive
Clc1ccc(-c2csc3ncnc(NCCN4CCOCC4)c23)cc1,outcome,[1],inactive
same,outcome,[2],inactive
same,outcome,[3],inactive
same,outcome,[4],inactive
same,inhibition,[5],79% (active)
same,inhibition,[6],50% (active)
same,outcome,[7],inactive
same,outcome,[8],inactive
same,outcome,[9],inactive
same,outcome,[10],inactive
same,outcome,[11],inactive
same,outcome,[12],inactive
same,inhibition,[13],38% (active)
same,outcome,[14],inactive
same,outcome,[15],inactive
same,outcome,[16],inactive
